# Experimental data: paper PMC7862700, “An all-to-all approach to the identification of sequence-specific readers for epigenetic DNA modifications on cytosine”
# Assays:
# Assay in all cases: DAPPL (digital affinity profiling via proximity ligation, sequencing); 10 mM Tris-HCl pH 7.5, 50 mM NaCl, 1 mM DTT, 4% glycerol, room temperature, 30 min; GST-TFs on glutathione beads, 16-mer random dsDNA library, 0.1% formaldehyde crosslink after washing; high values mean tight binding
# [1] = biological target: T1, FLI1 (Homo sapiens, UniProt Q01543 1-452); conditions: protein: recombinant; tags: N-terminal GST; dsDNA, one strand shown
# T1 sequence: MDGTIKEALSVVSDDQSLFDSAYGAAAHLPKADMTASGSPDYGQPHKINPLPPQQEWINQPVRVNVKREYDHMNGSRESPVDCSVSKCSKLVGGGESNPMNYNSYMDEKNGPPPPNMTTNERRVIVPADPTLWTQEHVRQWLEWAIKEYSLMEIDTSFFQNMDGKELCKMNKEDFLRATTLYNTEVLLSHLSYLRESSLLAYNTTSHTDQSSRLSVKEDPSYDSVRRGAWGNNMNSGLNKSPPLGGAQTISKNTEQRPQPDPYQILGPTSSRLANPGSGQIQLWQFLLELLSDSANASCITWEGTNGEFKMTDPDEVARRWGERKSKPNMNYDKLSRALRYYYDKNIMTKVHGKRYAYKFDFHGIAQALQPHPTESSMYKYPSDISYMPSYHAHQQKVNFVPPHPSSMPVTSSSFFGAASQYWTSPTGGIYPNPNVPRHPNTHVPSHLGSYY
# Method in brief: (§1)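 Pools were built from human transcription factors expressed in yeast as GST fusions, captured on glutathione beads and DNA-barcoded, along with a tag-only sample. Incubation with 200 nmole of a 16-mer random double-stranded DNA library lasted 30 min at room temperature in Tris/NaCl/DTT/glycerol buffer, and was followed by washing, 0.1% formaldehyde crosslinking, proximity ligation, PCR amplification and Illumina NextSeq500 sequencing. Binding signal is the quotient of each hexamer's read frequency for a factor and its frequency for the tag-only sample.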
# [2] = biological target: T2, ELK1 (Homo sapiens, UniProt P19419 1-428); conditions: protein: recombinant; tags: N-terminal GST; dsDNA, one strand shown
# T2 sequence: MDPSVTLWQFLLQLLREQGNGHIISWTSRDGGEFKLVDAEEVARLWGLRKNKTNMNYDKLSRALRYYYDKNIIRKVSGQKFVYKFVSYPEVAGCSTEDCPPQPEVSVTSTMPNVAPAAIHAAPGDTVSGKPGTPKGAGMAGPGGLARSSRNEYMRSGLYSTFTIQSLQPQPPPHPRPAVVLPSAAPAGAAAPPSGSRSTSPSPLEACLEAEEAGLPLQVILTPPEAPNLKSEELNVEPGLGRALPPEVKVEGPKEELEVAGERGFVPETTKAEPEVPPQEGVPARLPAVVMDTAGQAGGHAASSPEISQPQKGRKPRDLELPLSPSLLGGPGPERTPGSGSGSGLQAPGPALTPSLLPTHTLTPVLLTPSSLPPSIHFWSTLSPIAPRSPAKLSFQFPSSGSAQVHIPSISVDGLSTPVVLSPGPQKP
# Method in brief: as §1
# [3] = biological target: T3, GABPA (Homo sapiens, UniProt Q06546 1-454); conditions: protein: recombinant; tags: N-terminal GST; dsDNA, one strand shown
# T3 sequence: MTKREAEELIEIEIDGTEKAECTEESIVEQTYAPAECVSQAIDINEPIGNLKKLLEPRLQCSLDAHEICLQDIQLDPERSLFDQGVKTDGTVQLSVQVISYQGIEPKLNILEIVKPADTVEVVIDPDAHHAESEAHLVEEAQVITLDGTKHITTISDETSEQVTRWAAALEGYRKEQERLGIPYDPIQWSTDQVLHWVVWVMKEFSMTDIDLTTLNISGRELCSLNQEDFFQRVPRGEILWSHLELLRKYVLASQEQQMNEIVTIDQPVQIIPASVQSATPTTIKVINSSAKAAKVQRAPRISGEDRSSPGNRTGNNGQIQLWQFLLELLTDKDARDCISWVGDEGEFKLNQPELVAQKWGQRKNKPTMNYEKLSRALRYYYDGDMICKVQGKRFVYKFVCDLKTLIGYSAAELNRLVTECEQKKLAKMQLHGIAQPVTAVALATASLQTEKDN
# Method in brief: as §1
# [4] = biological target: T4, ERG (Homo sapiens, UniProt P11308 1-479); conditions: protein: recombinant; tags: N-terminal GST; dsDNA, one strand shown
# T4 sequence: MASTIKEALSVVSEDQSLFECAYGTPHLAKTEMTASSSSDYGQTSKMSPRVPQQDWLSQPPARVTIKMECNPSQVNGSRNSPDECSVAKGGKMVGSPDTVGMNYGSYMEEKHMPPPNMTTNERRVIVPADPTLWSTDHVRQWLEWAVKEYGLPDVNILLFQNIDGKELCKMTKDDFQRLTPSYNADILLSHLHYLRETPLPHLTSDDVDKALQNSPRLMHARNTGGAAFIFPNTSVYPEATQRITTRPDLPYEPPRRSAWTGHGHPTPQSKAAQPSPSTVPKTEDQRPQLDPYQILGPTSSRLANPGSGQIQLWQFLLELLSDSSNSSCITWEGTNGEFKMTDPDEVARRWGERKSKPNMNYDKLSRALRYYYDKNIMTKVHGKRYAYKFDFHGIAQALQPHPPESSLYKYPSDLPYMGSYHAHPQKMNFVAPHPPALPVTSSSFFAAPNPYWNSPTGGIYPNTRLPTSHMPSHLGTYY
# Method in brief: as §1
# [5] = biological target: ELF1 (Homo sapiens, UniProt P32519 1-619); conditions: protein: recombinant; tags: N-terminal GST; dsDNA, one strand shown
# Method in brief: as §1
# [6] = biological target: T5, EHF (Homo sapiens, UniProt Q9NZC4 1-300); conditions: protein: recombinant; tags: N-terminal GST; dsDNA, one strand shown
# T5 sequence: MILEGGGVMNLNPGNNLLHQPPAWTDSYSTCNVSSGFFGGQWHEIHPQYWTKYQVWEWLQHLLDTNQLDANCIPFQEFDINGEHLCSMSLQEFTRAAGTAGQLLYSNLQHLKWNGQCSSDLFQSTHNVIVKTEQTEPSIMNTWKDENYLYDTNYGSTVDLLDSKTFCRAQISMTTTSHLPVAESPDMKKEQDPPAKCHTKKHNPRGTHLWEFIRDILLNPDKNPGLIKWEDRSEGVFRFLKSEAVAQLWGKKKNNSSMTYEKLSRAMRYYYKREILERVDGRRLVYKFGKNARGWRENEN
# Method in brief: as §1
# [7] = biological target: SPI1 (Homo sapiens, UniProt P17947 1-270); conditions: protein: recombinant; tags: N-terminal GST; dsDNA, one strand shown
# Method in brief: as §1
# [8] = biological target: SPIB (Homo sapiens, UniProt Q01892 1-262); conditions: protein: recombinant; tags: N-terminal GST; dsDNA, one strand shown
# Method in brief: as §1
# [9] = biological target: T6, ELK3 (Homo sapiens, UniProt P41970 1-407); conditions: protein: recombinant; tags: N-terminal GST; dsDNA, one strand shown
# T6 sequence: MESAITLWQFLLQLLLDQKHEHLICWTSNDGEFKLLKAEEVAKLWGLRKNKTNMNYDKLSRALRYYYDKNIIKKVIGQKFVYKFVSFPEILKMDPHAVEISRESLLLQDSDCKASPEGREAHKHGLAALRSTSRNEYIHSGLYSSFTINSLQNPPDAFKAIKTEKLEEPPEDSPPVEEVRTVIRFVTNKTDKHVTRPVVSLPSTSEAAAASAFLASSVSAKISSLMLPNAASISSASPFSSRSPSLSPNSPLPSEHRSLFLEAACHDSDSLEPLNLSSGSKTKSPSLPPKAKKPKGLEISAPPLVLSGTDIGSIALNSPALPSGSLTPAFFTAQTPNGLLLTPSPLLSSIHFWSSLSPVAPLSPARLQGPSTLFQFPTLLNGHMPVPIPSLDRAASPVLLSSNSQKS
# Method in brief: as §1
# [10] = biological target: T7, FEV (Homo sapiens, UniProt Q99581 1-238); conditions: protein: recombinant; tags: N-terminal GST; dsDNA, one strand shown
# T7 sequence: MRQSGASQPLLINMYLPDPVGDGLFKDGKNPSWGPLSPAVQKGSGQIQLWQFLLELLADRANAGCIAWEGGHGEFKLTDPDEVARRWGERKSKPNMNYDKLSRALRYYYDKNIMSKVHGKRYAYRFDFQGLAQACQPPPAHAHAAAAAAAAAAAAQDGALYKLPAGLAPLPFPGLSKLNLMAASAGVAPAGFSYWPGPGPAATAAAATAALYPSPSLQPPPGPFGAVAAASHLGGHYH
# Method in brief: as §1
# [11] = biological target: ETV5 (Homo sapiens, UniProt P41161 1-510); conditions: protein: recombinant; tags: N-terminal GST; dsDNA, one strand shown
# Method in brief: as §1
# [12] = biological target: HSF1 (Homo sapiens, UniProt Q00613 1-529); conditions: protein: recombinant; tags: N-terminal GST; chain copies: 3; dsDNA, one strand shown
# Method in brief: as §1
# [13] = biological target: T8, SPIC (Homo sapiens, UniProt Q8N5J4 1-248); conditions: protein: recombinant; tags: N-terminal GST; dsDNA, one strand shown
# T8 sequence: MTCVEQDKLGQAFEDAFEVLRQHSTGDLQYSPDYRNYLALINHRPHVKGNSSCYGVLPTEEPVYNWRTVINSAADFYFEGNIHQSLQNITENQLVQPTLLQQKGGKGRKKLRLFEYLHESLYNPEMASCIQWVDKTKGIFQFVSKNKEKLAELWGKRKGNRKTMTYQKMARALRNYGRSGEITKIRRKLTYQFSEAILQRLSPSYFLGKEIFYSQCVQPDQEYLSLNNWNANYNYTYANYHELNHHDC
# Method in brief: as §1
# [14] = biological target: ELF4 (Homo sapiens, UniProt Q99607 1-663); conditions: protein: recombinant; tags: N-terminal GST; dsDNA, one strand shown
# Method in brief: as §1
# [15] = biological target: T9, ELK4 (Homo sapiens, UniProt P28324-2 1-405); conditions: protein: recombinant; tags: N-terminal GST; dsDNA, one strand shown
# T9 sequence: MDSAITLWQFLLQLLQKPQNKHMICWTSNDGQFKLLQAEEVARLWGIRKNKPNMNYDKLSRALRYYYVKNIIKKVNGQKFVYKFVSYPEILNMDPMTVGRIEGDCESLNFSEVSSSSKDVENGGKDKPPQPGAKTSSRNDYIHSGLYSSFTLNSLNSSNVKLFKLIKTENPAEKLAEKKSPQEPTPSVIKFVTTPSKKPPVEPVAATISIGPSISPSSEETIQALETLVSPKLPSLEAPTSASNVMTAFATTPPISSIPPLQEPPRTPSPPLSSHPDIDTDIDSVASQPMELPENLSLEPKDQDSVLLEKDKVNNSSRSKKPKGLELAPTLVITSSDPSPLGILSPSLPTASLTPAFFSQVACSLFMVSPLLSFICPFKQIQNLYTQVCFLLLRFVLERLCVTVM
# Method in brief: as §1
# [16] = biological target: T10, ETV2 (Homo sapiens, UniProt O00321 1-342); conditions: protein: recombinant; tags: N-terminal GST; dsDNA, one strand shown
# T10 sequence: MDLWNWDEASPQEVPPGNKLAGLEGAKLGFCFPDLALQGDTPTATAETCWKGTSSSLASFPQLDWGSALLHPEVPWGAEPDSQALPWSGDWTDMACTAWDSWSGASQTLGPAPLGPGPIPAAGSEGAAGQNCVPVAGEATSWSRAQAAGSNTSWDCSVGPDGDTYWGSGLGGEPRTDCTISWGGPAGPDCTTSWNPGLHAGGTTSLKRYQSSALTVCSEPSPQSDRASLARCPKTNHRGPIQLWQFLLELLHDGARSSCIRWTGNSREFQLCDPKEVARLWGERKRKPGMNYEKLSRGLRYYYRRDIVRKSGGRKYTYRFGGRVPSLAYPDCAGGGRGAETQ
# Method in brief: as §1
# [17] = biological target: T11, ELF3 (Homo sapiens, UniProt P78545 1-371); conditions: protein: recombinant; tags: N-terminal GST; dsDNA, one strand shown
# T11 sequence: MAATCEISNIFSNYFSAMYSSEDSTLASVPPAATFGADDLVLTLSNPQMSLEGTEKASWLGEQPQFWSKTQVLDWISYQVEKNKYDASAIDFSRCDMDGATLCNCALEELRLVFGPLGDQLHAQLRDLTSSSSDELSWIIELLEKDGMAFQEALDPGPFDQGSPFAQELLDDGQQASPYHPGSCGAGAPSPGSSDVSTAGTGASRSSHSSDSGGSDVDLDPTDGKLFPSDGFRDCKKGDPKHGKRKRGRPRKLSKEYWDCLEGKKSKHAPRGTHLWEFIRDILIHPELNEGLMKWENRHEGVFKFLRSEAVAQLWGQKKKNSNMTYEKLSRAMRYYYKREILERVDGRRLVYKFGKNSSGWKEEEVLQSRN
# Method in brief: as §1
# [18] = biological target: CRX (Homo sapiens, UniProt O43186 1-299); conditions: protein: recombinant; tags: N-terminal GST; dsDNA, one strand shown
# Method in brief: as §1
# [19] = biological target: ETV1 (Homo sapiens, UniProt P50549 1-477); conditions: protein: recombinant; tags: N-terminal GST; dsDNA, one strand shown
# Method in brief: as §1
# Chain of HSF1 (Q00613 whole entry): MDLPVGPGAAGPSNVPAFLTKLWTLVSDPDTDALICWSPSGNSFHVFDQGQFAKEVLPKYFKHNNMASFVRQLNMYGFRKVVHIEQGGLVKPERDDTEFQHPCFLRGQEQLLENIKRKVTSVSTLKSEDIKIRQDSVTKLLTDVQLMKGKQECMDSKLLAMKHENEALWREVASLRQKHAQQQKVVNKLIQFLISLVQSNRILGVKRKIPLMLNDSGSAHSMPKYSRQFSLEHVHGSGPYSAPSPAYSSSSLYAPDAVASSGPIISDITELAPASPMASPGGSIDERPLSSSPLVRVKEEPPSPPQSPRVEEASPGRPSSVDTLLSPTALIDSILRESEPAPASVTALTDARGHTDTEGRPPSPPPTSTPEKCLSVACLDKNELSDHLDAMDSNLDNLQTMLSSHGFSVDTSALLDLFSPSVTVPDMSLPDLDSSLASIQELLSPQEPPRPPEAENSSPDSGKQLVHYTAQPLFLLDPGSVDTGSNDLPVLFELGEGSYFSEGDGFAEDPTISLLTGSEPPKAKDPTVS
# Chain of CRX (O43186 whole entry): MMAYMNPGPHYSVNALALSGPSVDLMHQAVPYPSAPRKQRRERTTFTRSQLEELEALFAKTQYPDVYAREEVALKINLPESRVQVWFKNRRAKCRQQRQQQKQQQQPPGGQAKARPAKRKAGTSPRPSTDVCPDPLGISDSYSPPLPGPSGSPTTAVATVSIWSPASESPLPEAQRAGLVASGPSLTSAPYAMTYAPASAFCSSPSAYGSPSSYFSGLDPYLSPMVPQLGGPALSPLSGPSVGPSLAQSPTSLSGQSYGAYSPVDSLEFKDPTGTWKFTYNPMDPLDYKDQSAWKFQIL
# Chain of ETV5 (P41161 whole entry): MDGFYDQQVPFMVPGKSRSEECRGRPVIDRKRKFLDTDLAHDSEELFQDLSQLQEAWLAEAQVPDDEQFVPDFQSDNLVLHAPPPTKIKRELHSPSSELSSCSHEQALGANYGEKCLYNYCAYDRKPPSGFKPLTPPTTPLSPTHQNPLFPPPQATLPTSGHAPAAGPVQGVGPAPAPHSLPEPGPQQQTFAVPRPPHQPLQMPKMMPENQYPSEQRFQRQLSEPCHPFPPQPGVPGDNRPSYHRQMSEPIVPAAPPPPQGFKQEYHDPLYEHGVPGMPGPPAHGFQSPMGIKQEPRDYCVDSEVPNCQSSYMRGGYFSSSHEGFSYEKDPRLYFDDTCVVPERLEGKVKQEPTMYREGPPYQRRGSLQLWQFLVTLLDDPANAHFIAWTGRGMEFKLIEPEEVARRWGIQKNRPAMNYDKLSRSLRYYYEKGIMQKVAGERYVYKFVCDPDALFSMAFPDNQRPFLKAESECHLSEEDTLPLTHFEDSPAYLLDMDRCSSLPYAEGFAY
# Chain of SPIB (Q01892 whole entry): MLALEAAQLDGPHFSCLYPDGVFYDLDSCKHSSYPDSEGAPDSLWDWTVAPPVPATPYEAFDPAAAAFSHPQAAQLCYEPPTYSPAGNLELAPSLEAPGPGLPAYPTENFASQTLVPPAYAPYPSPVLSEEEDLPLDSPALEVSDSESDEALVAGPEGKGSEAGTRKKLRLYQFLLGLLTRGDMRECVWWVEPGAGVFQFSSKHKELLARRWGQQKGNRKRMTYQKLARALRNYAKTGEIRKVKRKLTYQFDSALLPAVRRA
# Chain of ELF4 (Q99607 whole entry): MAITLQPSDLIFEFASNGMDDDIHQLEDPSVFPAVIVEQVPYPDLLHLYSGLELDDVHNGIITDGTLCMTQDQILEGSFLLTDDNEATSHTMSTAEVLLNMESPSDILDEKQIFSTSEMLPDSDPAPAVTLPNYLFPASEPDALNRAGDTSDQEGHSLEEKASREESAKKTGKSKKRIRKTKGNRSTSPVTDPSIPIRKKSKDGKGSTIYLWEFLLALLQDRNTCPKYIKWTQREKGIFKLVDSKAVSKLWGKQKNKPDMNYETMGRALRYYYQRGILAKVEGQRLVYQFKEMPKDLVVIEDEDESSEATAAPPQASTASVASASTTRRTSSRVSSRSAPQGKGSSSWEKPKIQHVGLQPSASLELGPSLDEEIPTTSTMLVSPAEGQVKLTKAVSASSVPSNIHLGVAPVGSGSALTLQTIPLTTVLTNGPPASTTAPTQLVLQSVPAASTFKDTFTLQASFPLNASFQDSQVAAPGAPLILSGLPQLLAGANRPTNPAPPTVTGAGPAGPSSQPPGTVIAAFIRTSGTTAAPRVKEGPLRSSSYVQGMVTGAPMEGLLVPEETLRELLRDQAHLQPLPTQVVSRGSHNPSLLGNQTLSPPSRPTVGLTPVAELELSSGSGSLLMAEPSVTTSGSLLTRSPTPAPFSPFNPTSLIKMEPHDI
# Chain of ETV1 (P50549 whole entry): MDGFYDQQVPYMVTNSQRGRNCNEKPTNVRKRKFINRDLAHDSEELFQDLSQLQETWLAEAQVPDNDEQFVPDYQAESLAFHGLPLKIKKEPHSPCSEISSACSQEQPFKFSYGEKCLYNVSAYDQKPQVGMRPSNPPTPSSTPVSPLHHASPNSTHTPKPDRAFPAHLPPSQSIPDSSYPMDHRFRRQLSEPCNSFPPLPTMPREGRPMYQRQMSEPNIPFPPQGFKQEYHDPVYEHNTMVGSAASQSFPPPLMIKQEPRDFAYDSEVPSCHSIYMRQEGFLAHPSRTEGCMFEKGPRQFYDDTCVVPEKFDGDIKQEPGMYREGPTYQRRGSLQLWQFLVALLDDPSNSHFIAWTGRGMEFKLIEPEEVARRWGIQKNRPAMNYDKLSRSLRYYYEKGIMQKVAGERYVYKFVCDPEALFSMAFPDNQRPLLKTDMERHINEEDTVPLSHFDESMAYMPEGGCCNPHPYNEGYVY
# Chain of ELF1 (P32519 whole entry): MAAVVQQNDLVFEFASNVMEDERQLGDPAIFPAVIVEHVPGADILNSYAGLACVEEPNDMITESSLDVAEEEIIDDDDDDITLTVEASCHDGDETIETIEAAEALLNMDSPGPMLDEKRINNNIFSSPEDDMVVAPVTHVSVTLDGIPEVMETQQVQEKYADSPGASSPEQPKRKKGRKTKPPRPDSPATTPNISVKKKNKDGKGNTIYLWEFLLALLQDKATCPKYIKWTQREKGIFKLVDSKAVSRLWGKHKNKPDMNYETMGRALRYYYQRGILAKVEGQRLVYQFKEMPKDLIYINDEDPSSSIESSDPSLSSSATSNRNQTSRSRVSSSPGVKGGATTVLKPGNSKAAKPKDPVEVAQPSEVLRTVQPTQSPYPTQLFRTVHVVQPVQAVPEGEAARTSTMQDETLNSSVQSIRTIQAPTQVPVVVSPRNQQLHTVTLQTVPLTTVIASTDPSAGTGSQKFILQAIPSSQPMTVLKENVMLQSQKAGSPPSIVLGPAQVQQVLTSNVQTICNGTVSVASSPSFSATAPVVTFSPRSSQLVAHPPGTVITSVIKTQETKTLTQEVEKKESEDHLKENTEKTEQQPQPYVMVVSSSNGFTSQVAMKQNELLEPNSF
sequence,measurement,setting,value
CGAAAA,binding signal,[1],"1.07 fold enrichment (6-mer frequency, TF over GST control)"
same,binding signal,[2],"1.07 fold enrichment (6-mer frequency, TF over GST control)"
same,binding signal,[3],"1.17 fold enrichment (6-mer frequency, TF over GST control)"
same,binding signal,[4],"1.06 fold enrichment (6-mer frequency, TF over GST control)"
same,binding signal,[5],"1.05 fold enrichment (6-mer frequency, TF over GST control)"
same,binding signal,[6],"1.14 fold enrichment (6-mer frequency, TF over GST control)"
same,binding signal,[7],"1.1 fold enrichment (6-mer frequency, TF over GST control)"
same,binding signal,[8],"1.04 fold enrichment (6-mer frequency, TF over GST control)"
same,binding signal,[9],"1.01 fold enrichment (6-mer frequency, TF over GST control)"
same,binding signal,[10],"1.04 fold enrichment (6-mer frequency, TF over GST control)"
same,binding signal,[11],"1.13 fold enrichment (6-mer frequency, TF over GST control)"
same,binding signal,[12],"1.85 fold enrichment (6-mer frequency, TF over GST control)"
same,binding signal,[13],"1.07 fold enrichment (6-mer frequency, TF over GST control)"
same,binding signal,[14],"1.11 fold enrichment (6-mer frequency, TF over GST control)"
same,binding signal,[15],"1.12 fold enrichment (6-mer frequency, TF over GST control)"
same,binding signal,[16],"1.04 fold enrichment (6-mer frequency, TF over GST control)"
same,binding signal,[17],"1.01 fold enrichment (6-mer frequency, TF over GST control)"
same,binding signal,[18],"1.12 fold enrichment (6-mer frequency, TF over GST control)"
same,binding signal,[19],"1.06 fold enrichment (6-mer frequency, TF over GST control)"
